aSyn rescue = qHTS of alpha-syn Inhibitors | Yeast expressing alpha-synuclein, growth rescue, BacTiter-Glo, 24 h | Potency, µM (titrated, usually from 46.1 µM), inactives show at the top dose growth rescue (activation), most hits filed as activators | 370,000 compounds, 0.14% hits | AID 652106, 2013; further: % of control where 0% means no effect; nearly all actives have a fitted effect of over 65% in size
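Screening used galactose-induced yeast with toxic alpha-synuclein levels, exposed to compound for 24 hr at 30 deg C. Cell growth, read with BacTiter-Glo luminescence, gave the measured signal.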
Abeta rescue = qHTS for compounds that reverse cellular toxicity of Amyloid beta (A-beta) peptide in yeast: Primary Screen | yeast expressing A-beta42, growth rescue, OD600, 48 h; response scale: 0% DMSO, 100% iron-clioquinol control | Potency, µM (highest dose often 46.1 µM), actives largely listed as activators | 410,000 compounds, 0.063% hits; further: nearly all actives have a fitted effect of over 55% in size
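Yeast growth medium received pinned compounds, then yeast cells expressing toxic A-beta were added; plates incubated at 30 C for 48 hr. Growth read as absorbance at 600 nm, normalized to DMSO and equimolar FeCl3 plus clioquinol controls.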
TDP-43 yeast inh = qHTS of TDP-43 Inhibitors; Potency, µM (doses to about 46.1 µM), for inactives: top-dose growth rescue (activation), most hits filed as activators; TDP-43 expressing yeast growth rescue, BacTiter-Glo, 24 h; AID 652104, 2013; 410,000 compounds, 1.8% hits; further: % of control where 0% means no effect; nearly all actives have a fitted effect of over 50% in size
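Growth rescue of TDP-43-toxic yeast measured as ATP luminescence (BacTiter-Glo). Cells grown to mid-log in raffinose, induced in galactose at OD600=0.02, exposed to compound 24 hr at 30 deg C.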
FUS suppressor = qHTS for Suppressors of FUS Proteinopathy: Primary screen using FUS-linked yeast assay. AID 1347120, 2019. Potency, µM (titrated, usually from 76.6 µM), hits mostly activators. 390,000 compounds, 0.24% hits. S. cerevisiae FUS-expressing, growth rescue, OD600, 24 h;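 further: plate controls were DMSO vehicle for no effect and reference control for full effect; nearly all actives have a fitted effect of over 55% in size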
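Compound concentration series was pinned onto galactose-induced FUS-expressing yeast seeded at OD 0.005. Plates sat 24hr at 30C; absorbance at 600 nm gave growth. DMSO served as background control.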
Numbers without * were called inactive; i = inactive; ? = inconclusive; / = no result shown; [ ] = dose if it differs, or a comment. Only some compounds are listed: those with a hit (about 2.1% of all), similar ones and a draw of the others. The call rests on the fitted dose curve; in most records, active means well fitted curve in the direction sought with a large enough effect; inconclusive means small, poorly fitted or top-dose-only effect, or another doubt; inactive means no such curve, though single readings can be large; an effect the other way counts as inactive or inconclusive. Potency means the concentration at half of the fitted maximal effect.

SMILES	aSyn rescue	Abeta rescue	TDP-43 yeast inh	FUS suppressor
CCOc1ccc(C(=O)NCCn2cc(SCC(=O)NCCc3ccc(OC)c(OC)c3)c3ccccc32)cc1	/	i	11%	i
Cc1ccc(-c2nc(CS(=O)CC(=O)N3CCN(c4ccc(F)cc4)CC3)c(C)o2)cc1 (configuration not stated)	0%	i	?	i
COc1cccc(OCc2nc3ccccc3n2Cc2ccccc2)c1	/	?	22µM*	i
C[C@H](CO)N1C[C@H](C)[C@H](CN(C)S(=O)(=O)c2cccs2)Oc2ccc(NC(=O)Nc3ccc4c(c3)OCO4)cc2CC1=O	-1%	i	23%	25µM*
O=C(NCCN1CCC(Cc2ccccc2)CC1)C1CCCN(S(=O)(=O)c2ccccc2)C1 (configuration not stated)	/	/	/	i
COc1ccc(-c2csc(C(C)(O)c3cccc(F)c3)n2)cc1OC (configuration not stated)	-1%	i	35µM*	i
O=C(CSc1nccc(-c2cccs2)n1)Nc1cccc(Cl)c1	3%	i	14µM*	i
Cc1cc(C(=O)O[C@@H]2CCC[C@@]3(C(=O)N(Cc4ccccc4)c4ccccc43)[C@H]2NC(=O)CCc2ccccc2)no1	/	/	/	i
O=[N+]([O-])c1ccc(Cl)c(-c2ccc(/C=N/c3c(-c4ccco4)nc4ccccn34)o2)c1	-10%	i	14%	i
O=C(/C=C/c1ccco1)Oc1cc(Br)cc(/C=N/NC(=O)c2ccccc2O)c1	22µM*	i	7%	i
OCCN1CCCC12CCC(c1ccccc1)CC2 (configuration not stated)	/	/	/	i
O=Cc1ccc(/C=C2\C=Cc3ccccc32)cc1	-1%	/	/	/
COc1ccc2ncc(S(=O)(=O)c3ccccc3)c(N3CCC4(CC3)OCCO4)c2c1	7%	i	18µM*	i
C/C(=N\NC(=S)NCc1ccccc1)c1ccccc1F	-8%	11µM*	-11%	i
O=C1c2ccccc2NC(c2ccccc2OCc2ccccc2)N1Cc1ccco1 (configuration not stated)	-3%	/	/	/
O=C(OCn1ncc(Br)c(Br)c1=O)c1ccc(F)cc1	-71%	i	?	i
COc1ccc2ccccc2c1C=NNC(=O)c1cc(-c2ccc(C)c(C)c2)n[nH]1	/	/	/	i
Cc1ccc(-c2ccnc3c(Br)c(C)nn23)cc1	?	i	17%	i
C=CCNC1=C(Cl)C(=O)N(c2cccc(Cl)c2Cl)C1=O	20%	i[9.22 µM]	16µM*	i
Fc1ccccc1CNc1ncnc2sccc12	-2%	i	11µM*	i
Cc1cccc(N2C(=O)N(Cc3cc(=O)n4ccccc4n3)c3ccccc3S2(=O)=O)c1	/	i	-4%	?
Cc1ccc(C(C)C)c(OCc2ccc(C(=O)N/N=C/c3cccc(O)c3O)cc2)c1	13µM*	?	13µM*	i
CC(C)(C)C(=O)C(Cc1ccccc1Cl)n1cncn1 (configuration not stated)	30%	i	7.1µM*	i
CCOc1ccc(NS(=O)(=O)c2ccc3[nH]c4c(c3c2)CCCCC4)cc1	/	i	18µM*	i
O=C1NN=C(c2ccc(Cl)cc2)CC1c1c[nH]c2ccccc12 (configuration not stated)	-2%	i	-8%	i
SMILES	aSyn rescue	Abeta rescue	TDP-43 yeast inh	FUS suppressor
c1ccc(Nc2nc(-c3cccnc3)cs2)nc1	-2%	i	15%	i
COc1cccc2c1cc1c(=O)n(CC(=O)NCc3ccco3)nc(C)n12	/	i	3%	i
COc1ccc(C(=O)C(=O)N2CCC(Cc3ccccc3)CC2)cc1OC	0%	i	11µM*	i
N/C(=N\C(=S)Nc1ccccc1)c1ccccc1	-11%	?	?	i
COc1ccccc1-c1nn(-c2ccccc2)cc1C(=O)N1CCc2ccccc2C1	?	i	23%	?
COc1cc(C(O)c2nc(-c3ccccc3OC)cs2)ccc1F (configuration not stated)	?	i	18µM*	i
O=C(COc1cccnc1[N+](=O)[O-])Nc1ccccc1Sc1ccccc1	26%	i	14µM*	/
Cc1ccccc1NC1=C(Cl)C(=O)OC1OC(=O)c1ccco1 (configuration not stated)	3%	i	-10%	i
O=C(Nc1ccc(Cl)cc1)c1cc2c(cc1O)[nH]c1ccccc12	-13%	i	4µM*	i
C[C@H]1[C@@H](OC(=O)NCCc2ccccc2)CC[C@@]23CCCN2C(=O)CCC[C@@H]13	/	/	/	i
CCCn1c(NC(=O)c2ccc(F)cc2)nc2ccccc21	1%	i	0%	i
COC[C@H]1CCCN1c1ccc2c(c1)O[C@H](C)CCN(C1CC1)S2(=O)=O	/	/	/	i
COC(=O)C[C@H]1CC[C@@H]2[C@@H](COc3ccc(NC(=O)Nc4ccccc4OC)cc3C(=O)N2C)O1	/	/	/	i
CCCOc1ccc(C(=O)N2CCC(Oc3cccnc3)CC2)cc1	/	/	/	i
O=C1c2ccccc2CCC12N=NCC2c1ccc(Br)cc1 (configuration not stated)	/	i	13µM*	i
O=C(CSc1nc(=O)n2cc(Cl)ccc2n1)Nc1cccc2ccccc12	5%	i	7.1µM*	i
CCC(C)(C)n1nnnc1C(c1ccc(O)c(OC)c1)N1CCN(c2nc3ccccc3s2)CC1 (configuration not stated)	-11%	i	20µM*	i
CC(C)CNC(=O)COC(=O)c1cncc(Br)c1	0%	i	-19%	4.5µM*
COc1ccc([C@@H]2[C@@H]3C(=O)N(C(C)(C)C)C(=O)[C@@H]3[C@]3(Cc4ccccc4)C(=O)N(c4cccc(C)c4)C(=O)N23)cc1	-7%	i	-7%	28µM*
O=C(COc1ccc(C(=O)c2ccc(F)cc2)cc1)NCc1ccc(F)cc1	7%	i	20µM*	/
Cc1ccc(S(=O)(=O)N2CCN(C(=O)c3cccn3C)CC2)cc1	/	/	/	i
Cc1cc2c(c(Sc3ccccc3)n1)C(=O)OC2	/	i	3.2µM*	i
Cc1ccc(NC(=O)Cc2ccc(-c3ccccc3)cc2)nc1	7%	?	7.1µM*	i
CC(=O)c1c(C)[nH]c(C(=O)Nc2ccccc2C)c1C	/	/	/	i
O=C(Nc1ccc(OC(F)F)cc1)c1nc(S(=O)(=O)Cc2ccccc2F)ncc1Cl	-82%	/	/	/
SMILES	aSyn rescue	Abeta rescue	TDP-43 yeast inh	FUS suppressor
Cc1sc2ncn(CC(=O)N3CCN(c4ccc(F)cc4)CC3)c(=O)c2c1S(=O)(=O)N1CCC(C)CC1	/	i	3%	i
Clc1ccc(OCc2nn3c(C4CCCCC4)nnc3s2)cc1	25%	i	20µM*	?
N/C(=N\OC(=O)c1ccc(Cl)cc1Cl)c1ccc(Cl)cc1	-42%	i	10%	i
Cc1cccn2c(=O)c(C(=O)NCCc3ccc(S(N)(=O)=O)cc3)c(O)nc12	/	i	-2%	i
CC(C)c1ccc2oc(=O)cc(CN3CCN(c4ccc(F)cc4)CC3)c2c1	7%	i	14µM*	i
O=C(O)CC1(CC(=O)Nc2ccc3ccccc3c2)CCCCC1	1%	i	-8%	i
O=C1c2ccccc2C(=O)N1c1nc(-c2ccc(F)cc2)cs1	0%	/	/	/
CCOc1ccc(CCNC(=O)c2cc3ccsc3n2C)cc1OC	/	/	/	i
C/C=C/C(=O)N1CCC(C(=O)NCC2COc3ccccc3O2)CC1 (configuration not stated)	/	/	/	i
COCCN(C(=O)c1ccco1)c1nnc(-c2ccc(F)cc2)s1	-8%	i	?	?
COC1=C(Br)C(=O)c2ncccc2C1=O	16µM*	i	28%	/

From PubChem BioAssay
